Source: PubChem BioAssay (Tox21)
Values without a mark were called inactive. Inconclusive results are not listed. Where a call stands in place of a potency, no number is given. Calls of active or inactive are those of the source. Unless noted, calls follow the shape of the full dose curve.

Assays:
[1] = Nuclear factor erythroid 2-related factor 2/antioxidant responsive element (Nrf2/ARE) small molecule agonists: qHTS cell viability counter screen in human keratinocytes (AID 1919968; active = well fitted curve in the direction sought with a large enough effect in the repeat runs; an effect the other way counts as inactive or inconclusive; also: nearly all actives have a fitted effect of over 55% in size)
How it was run: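 CellTiter-Fluor fluorescence, read 1 h after reagent, gave viability in the same wells as the ARE-luciferase assay. KeratinoSens cells (1,500/well) had 23 h compound exposure at 37 C/5% CO2 following 5 h plating.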

[2] = Nuclear factor erythroid 2-related factor 2/antioxidant responsive element (Nrf2/ARE) small molecule agonists: luciferase reporter gene qHTS assay in human keratinocytes (AID 1919969); also: nearly all actives have a fitted effect of over 35% in size; also: potency is read from the fitted curve at half-maximal effect
[3] = biological target: Gonadotropin-releasing hormone receptor (Homo sapiens) (UniProt P30968); assay: Human gonadotropin-releasing hormone receptor (GnRHR) small molecule agonists, calcium flux assay in GnRHR-HEK293 cells (AID 1920063); also: nearly all actives have a fitted effect of over 35% in size
How it was run: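 Agonist mode: compounds at 15 concentrations, in triplicate, went onto calcium dye-loaded GnRHR-HEK293 cells. Intracellular calcium was then followed as 480/540 nm fluorescence at 1 s intervals over 3 min.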

[4] = biological target: KiSS-1 receptor (Homo sapiens) (UniProt Q969F8); assay: Human kisspeptin (KISS1R) small molecule agonists, calcium flux assay in KISS1R-HEK293 cells (AID 1920064; active = well fitted curve in the direction sought with a large enough effect in the repeat runs; an effect the other way counts as inactive or inconclusive)
How it was run: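 Agonist mode: intracellular calcium rise tracked at 1 s intervals over 3 min (480/540 nm) immediately after compound addition to dye-loaded KISS1R-HEK293 stable cells. Each compound tested at 15 concentrations in triplicate.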

[5] = G protein-coupled receptor (GPCR) small molecule agonists, calcium flux assay: HEK293 wild type cell line counter screen (AID 1920065)
How it was run: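 Calcium flux counter screen: compound added in agonist mode at 15 concentrations in triplicate to dye-loaded parental HEK293 cells. Fluorescence (480/540) read kinetically for 3 min; ATP served as positive control.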

[6] = p53 small molecule agonists, cell-based qHTS assay with human liver microsomes (AID 1963577)
How it was run: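 Compounds act here after metabolic activation: human liver microsomes and NADPH, both at 0.5 mg/mL final, were co-added to p53RE-bla cells. Incubation ran 16 h at 37 C, followed by LiveBLAzer detection.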

[7] = p53 small molecule agonists, cell-based qHTS assay with rat liver microsomes (AID 1963578)
How it was run: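 Read-out is beta-lactamase reporter fluorescence (LiveBLAzer, 2 h, room temperature, dark) in p53RE-bla cells treated 16 h at 37 C with compound, rat liver microsomes and NADPH, both 0.5 mg/mL final.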

[8] = p53 small molecule agonists, cell-based qHTS assay with human liver microsomes: qHTS cell viability counter screen (AID 1963579); also: nearly all actives have a fitted effect of over 45% in size
How it was run: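 Cells carrying the p53 response-element beta-lactamase reporter are treated for 16 h at 37 C with test compounds in the presence of human liver microsomes and NADPH (both 0.5 mg/mL final); ATP-based CellTiter-Glo luminescence then reports viability.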

[9] = p53 small molecule agonists, cell-based qHTS assay with rat liver microsomes: qHTS cell viability counter screen (AID 1963580); also: nearly all actives have a fitted effect of over 45% in size
How it was run: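 Cytotoxicity counter screen: intracellular ATP read by CellTiter-Glo luminescence in the p53 reporter wells. HCT-116 p53RE-bla cells were treated for 16 h at 37 C alongside rat liver microsomes and NADPH, each 0.5 mg/mL final.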

[10] = p53 small molecule agonists, cell-based qHTS assay: qHTS cell viability counter screen (AID 1963581); also: nearly all actives have a fitted effect of over 45% in size
How it was run: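 Counter screen read by CellTiter-Glo luminescence (ATP content, 30 min at room temperature), run in the same wells as the beta-lactamase reporter read. HCT-116 p53RE-bla cells saw compounds for 16 h at 37 C.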

[11] = p53 small molecule agonists, cell-based qHTS assay (AID 1963582; active = well fitted activation curve with a large enough effect in the signal ratio in the repeat runs, not every such curve was filed as active; the % refers to the signal ratio)
How it was run: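 Read-out is beta-lactamase FRET fluorescence after 2 h at room temperature with LiveBLAzer B/G substrate. p53 response element-bla cells were treated 16 h at 37 C with compounds in DMSO, added 5 h after seeding.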

[12] = biological target: 5-hydroxytryptamine receptor 2A (Homo sapiens) (UniProt P28223); assay: 5-hydroxytryptamine receptor 2A (HTR2A) small molecule antagonists, cell-based qHTS assay (AID 1963586); also: nearly all actives have a fitted effect of over 45% in size
How it was run: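 CHO cells stably expressing human HTR2A were plated for 18 h at 37 C, then loaded with calcium dye for 1 h. Compounds were preincubated 5 min at room temperature before DOI (4 nM solution) was added. Kinetic fluorescence was read for 3 min.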

[13] = biological target: 5-hydroxytryptamine receptor 2A (Homo sapiens) (UniProt P28223); assay: 5-hydroxytryptamine receptor 2A (HTR2A) small molecule agonists, cell-based qHTS assay (AID 1963587); also: nearly all actives have a fitted effect of over 30% in size
How it was run: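 Kinetic calcium-flux fluorescence (2 min, 1 sec intervals) after compound addition in agonist mode. HTR2A-CHO cells were cultured 18 h, then dye-loaded 1 h at 37 C.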

[14] = biological target: Muscarinic acetylcholine receptor M1 (Homo sapiens) (UniProt P11229); assay: Cholinergic receptor muscarinic 1 (CHRM1) small molecule antagonists, cell-based qHTS assay (AID 1963588); also: nearly all actives have a fitted effect of over 40% in size
How it was run: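 Compounds were tested at 15 concentrations in three independent runs. Dye-loaded CHRM1-CHO cells were exposed 5 min at room temperature before stimulation by acetylcholine added at 50nM. Intracellular calcium was read kinetically on FDSS for 3 min.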

[15] = biological target: Muscarinic acetylcholine receptor M1 (Homo sapiens) (UniProt P11229); assay: Cholinergic receptor muscarinic 1 (CHRM1) small molecule agonists, cell-based qHTS assay (AID 1963589); also: nearly all actives have a fitted effect of over 35% in size
How it was run: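 Agonist-mode calcium-flux screen: compounds at 15 concentrations, three independent runs, were pin-transferred onto dye-loaded human CHRM1-CHO cells. Fluorescence was then recorded kinetically every second over minutes.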

[16] = cAMP Responsive Elements (CRE) small molecule agonists, cell-based qHTS assay (AID 1963590)
How it was run: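 Agonist mode: compound added to CRE-bla HEK 293T cells (2,000/well, 18 h after plating) for 3 h at 37 C/5% CO2. Reporter activity detected via FRET beta-lactamase substrate, 2 h room-temperature loading.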

[17] = cAMP Responsive Elements (CRE) small molecule antagonists, cell-based qHTS assay (AID 1963591; active = well fitted inhibition curve with a large enough effect in the signal ratio in the repeat runs, not every such curve was filed as active; the % refers to the signal ratio)
How it was run: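 Antagonist mode: compounds are added alongside the adenylyl cyclase activator NKH477 (0.25 uM final) to CRE-bla HEK293T cells for 3 h. LiveBLAzer FRET substrate, 2 h at room temperature, reports bla expression.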

[18] = biological target: Beta-2 adrenergic receptor (Homo sapiens) (UniProt P07550); assay: Adrenergic beta2 receptor (ADRB2) small molecule antagonists, cell-based qHTS assay (AID 1963592); also: series mostly up to about 92 µM; nearly all actives have a fitted effect of over 50% in size
How it was run: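 Assay format: CHO-ADRB2 cells, 18-20hr seeding at 37C/5% CO2, then compound plus 1nM isoproterenol agonist mix for 0.5hr RT. Homogeneous time-resolved fluorescence cAMP detection after 1hr, expressed as 665/615 nm ratio.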

[19] = biological target: D(2) dopamine receptor (Homo sapiens) (UniProt P14416); assay: Dopamine D2 receptor (DRD2) small molecule agonists, cell-based qHTS assay (AID 1963594); also: nearly all actives have a fitted effect of over 35% in size
How it was run: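 cAMP accumulation in DRD2-HEK293 cells measured by HTRF after 1 h detection; compounds added 10 min before NKH477 (200nM […]) forskolin-analogue stimulation, 30 min at room temperature, with Ro20-1724 present at 0.1 mM final.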

[20] = biological target: D(2) dopamine receptor (Homo sapiens) (UniProt P14416); assay: Dopamine D2 receptor (DRD2) small molecule antagonists, cell-based qHTS assay (AID 1963595; active = well fitted inhibition curve with a large enough effect in the signal ratio in the repeat runs, with a control signal flat; the % refers to the signal ratio)
How it was run: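 Cells were plated and grown for 24 h at 37 °C. Ro20-1724 (0.1 mM final) went in first, then compound for 10 min. NKH477 (200 nM) with quinpirole (12 nM) followed for 30 min at RT, then HTRF detection reagents for 1 h.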

Gonadotropin-releasing hormone receptor (Homo sapiens), sequence (P30968 whole entry, looked up): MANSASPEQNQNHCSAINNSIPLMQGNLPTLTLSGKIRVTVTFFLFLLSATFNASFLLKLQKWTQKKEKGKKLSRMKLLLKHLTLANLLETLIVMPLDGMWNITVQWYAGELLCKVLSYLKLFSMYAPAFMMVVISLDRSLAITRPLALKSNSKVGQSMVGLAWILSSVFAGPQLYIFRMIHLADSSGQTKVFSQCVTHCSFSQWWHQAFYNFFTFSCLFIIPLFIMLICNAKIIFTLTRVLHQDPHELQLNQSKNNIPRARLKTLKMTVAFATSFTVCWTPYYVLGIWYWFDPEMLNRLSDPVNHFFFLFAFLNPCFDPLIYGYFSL
KiSS-1 receptor (Homo sapiens), sequence (Q969F8 whole entry, looked up): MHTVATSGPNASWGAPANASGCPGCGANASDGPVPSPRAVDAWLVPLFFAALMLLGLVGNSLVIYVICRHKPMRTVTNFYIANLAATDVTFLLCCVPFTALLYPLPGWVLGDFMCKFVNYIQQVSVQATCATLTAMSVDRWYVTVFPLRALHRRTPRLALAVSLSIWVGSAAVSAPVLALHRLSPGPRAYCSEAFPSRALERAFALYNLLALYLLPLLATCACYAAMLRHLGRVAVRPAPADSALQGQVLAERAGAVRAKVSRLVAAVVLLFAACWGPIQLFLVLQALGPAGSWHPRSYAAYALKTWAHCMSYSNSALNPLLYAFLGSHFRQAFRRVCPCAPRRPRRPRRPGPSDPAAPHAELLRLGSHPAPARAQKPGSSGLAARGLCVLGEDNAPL
D(2) dopamine receptor (Homo sapiens), sequence (P14416 whole entry, looked up): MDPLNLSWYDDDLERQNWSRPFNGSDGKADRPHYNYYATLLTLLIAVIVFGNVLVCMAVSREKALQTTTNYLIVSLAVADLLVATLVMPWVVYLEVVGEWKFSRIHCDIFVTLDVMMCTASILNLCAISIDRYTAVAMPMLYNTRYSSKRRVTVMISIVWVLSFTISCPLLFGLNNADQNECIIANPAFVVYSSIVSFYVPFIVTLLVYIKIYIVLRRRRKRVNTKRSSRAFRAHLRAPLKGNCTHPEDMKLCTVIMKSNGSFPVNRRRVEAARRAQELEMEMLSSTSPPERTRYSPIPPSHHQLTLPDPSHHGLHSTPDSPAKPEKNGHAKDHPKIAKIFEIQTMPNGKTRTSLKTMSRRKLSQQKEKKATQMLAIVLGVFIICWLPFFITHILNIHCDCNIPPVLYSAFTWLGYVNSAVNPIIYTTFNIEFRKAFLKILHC
Beta-2 adrenergic receptor (Homo sapiens), sequence (P07550 whole entry, looked up): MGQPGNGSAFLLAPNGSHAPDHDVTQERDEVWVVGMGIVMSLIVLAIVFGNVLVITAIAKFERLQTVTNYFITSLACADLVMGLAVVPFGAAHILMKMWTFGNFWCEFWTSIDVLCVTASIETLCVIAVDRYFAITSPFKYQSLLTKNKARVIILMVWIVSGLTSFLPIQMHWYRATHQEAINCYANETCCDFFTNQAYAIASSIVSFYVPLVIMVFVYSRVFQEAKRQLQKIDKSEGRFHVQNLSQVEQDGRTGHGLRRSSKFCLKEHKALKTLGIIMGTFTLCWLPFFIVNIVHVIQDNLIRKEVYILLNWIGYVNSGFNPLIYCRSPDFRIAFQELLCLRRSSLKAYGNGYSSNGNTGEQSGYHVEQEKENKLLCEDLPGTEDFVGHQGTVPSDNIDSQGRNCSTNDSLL
5-hydroxytryptamine receptor 2A (Homo sapiens), sequence (P28223 whole entry, looked up): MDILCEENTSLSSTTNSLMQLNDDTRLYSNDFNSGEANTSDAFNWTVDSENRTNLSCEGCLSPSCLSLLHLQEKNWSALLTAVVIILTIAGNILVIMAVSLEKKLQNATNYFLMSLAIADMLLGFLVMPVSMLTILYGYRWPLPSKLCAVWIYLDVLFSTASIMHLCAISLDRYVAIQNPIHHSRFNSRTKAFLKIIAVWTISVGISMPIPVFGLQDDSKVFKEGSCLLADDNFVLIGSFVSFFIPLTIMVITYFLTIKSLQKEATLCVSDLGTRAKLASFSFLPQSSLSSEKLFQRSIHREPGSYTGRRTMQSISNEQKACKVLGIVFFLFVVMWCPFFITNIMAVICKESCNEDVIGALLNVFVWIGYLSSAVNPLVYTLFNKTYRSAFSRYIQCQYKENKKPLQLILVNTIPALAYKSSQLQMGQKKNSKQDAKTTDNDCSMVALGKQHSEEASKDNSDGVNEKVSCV
Muscarinic acetylcholine receptor M1 (Homo sapiens), sequence (P11229 whole entry, looked up): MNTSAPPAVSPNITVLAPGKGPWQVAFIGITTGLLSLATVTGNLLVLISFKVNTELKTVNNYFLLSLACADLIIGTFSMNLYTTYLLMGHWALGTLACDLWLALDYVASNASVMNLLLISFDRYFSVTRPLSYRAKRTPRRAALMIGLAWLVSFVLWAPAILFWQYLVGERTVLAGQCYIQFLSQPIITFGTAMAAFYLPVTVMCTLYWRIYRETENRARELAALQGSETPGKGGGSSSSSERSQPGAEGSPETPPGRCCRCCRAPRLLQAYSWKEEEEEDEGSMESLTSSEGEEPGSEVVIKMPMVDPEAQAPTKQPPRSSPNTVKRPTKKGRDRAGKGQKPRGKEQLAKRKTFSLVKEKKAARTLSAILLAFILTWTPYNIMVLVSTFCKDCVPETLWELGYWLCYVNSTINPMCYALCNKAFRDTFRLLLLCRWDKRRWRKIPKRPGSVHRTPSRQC

Row | SMILES | Potency [1] | Potency [2] | Potency [3] | outcome [4] | outcome [5] | Potency [6] | Potency [7] | Potency [8] | Potency [9] | Potency [10] | Potency [11] | Potency [12] | Potency [13] | Potency [14] | Potency [15] | Potency [16] | Potency [17] | Potency [18] | Potency [19] | Potency [20]
1 | Cc1oc(=O)oc1COC(=O)[C@@H]1N2C(=O)[C@@H](NC(=O)[C@H](N)c3ccccc3)[C@H]2SC1(C)C | inactive | inactive | inactive | inactive | inactive | inactive | inactive | inactive | inactive | inactive | inactive | inactive | inactive | inactive | inactive | inactive | inactive | inactive | inactive | inactive
2 | O=C(O)CP(=O)(O)O | inactive | inactive | inactive | inactive | inactive | inactive | inactive | inactive | inactive | inactive | inactive | inactive | inactive | inactive | inactive | inactive | inactive | inactive | inactive | inactive
3 | CCCCCCCC1CCCC1=O (centres undefined) | inactive | inactive | inactive | inactive | inactive | inactive | inactive | inactive | inactive | inactive | inactive | inactive | inactive | inactive | inactive | inactive | inactive | inactive | inactive | inactive
4 | ON=C1CCCC1 | inactive | inactive | inactive | inactive | inactive | inactive | inactive | inactive | inactive | inactive | inactive | inactive | inactive | inactive | inactive | inactive | inactive | inactive | inactive | 
5 | CCCCCC#CC(=O)OC | inactive | inactive | inactive | inactive | inactive | inactive | inactive | inactive | inactive | inactive | inactive | inactive | inactive | inactive | inactive | inactive | inactive | inactive | inactive | inactive
6 | CCCCCCCCCC(=O)N(C)C | inactive | 43.9 µM (active) | inactive | inactive | inactive | inactive | inactive | inactive | inactive | inactive | inactive | inactive | inactive | inactive | inactive | inactive | inactive | inactive | inactive | inactive
7 | COc1ccc(NS(=O)(=O)c2ccc(N)cc2)nn1 | inactive | inactive | inactive | inactive | inactive | inactive | inactive | inactive | inactive | inactive | inactive | inactive | inactive | inactive | inactive | inactive | inactive | inactive | inactive | inactive
